This is an account of results in PubChem BioAssay.

The structures appear in SMILES notation. The source made the active and inactive calls. Unless noted, the rule behind the calls is not given here.

Assay [1] is described as follows: compounds binding Alexa647 anti-His antibody – biochemical, small-molecule microarray, 635 nm fluorescence, artefact control for SMM control protein annotation, primary screen (AID 1128).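 Note: score merges feature fluorescence with signal-to-noise for each printed compound spot.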 The settings on record: higher = more signal.
The test system of assay [2] is Human papillomavirus type 1a E7 protein (residues 1-88). Put plainly: HPV1a E7 small-molecule binders, primary screen, biochemical, small-molecule microarray, residues 1-88, 635 nm (AID 1129). The settings on record: small-molecule microarray binding, fluorescence 635 nm; higher = more signal.
Assay [3] concerns the target Focal adhesion kinase 1 (Homo sapiens) (UniProt Q05397). Put plainly: PTK2 protein binding on printed compound slides – biochemical, small-molecule microarray, 635/667 nm fluorescence, BSA, DTT, primary screen (AID 1130).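 Note: composite of spot emission at 667 nm and signal to noise over triplicate slides.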 The settings on record: 635 nm fluorescence, higher = more signal.
Assay [4] relates to Fibrinogen (Alexa647-labelled). Put plainly: Alexa647-fibrinogen binding to printed small molecules – biochemical, small-molecule microarray, 635/667 nm fluorescence, artefact control for SMM control-protein annotation, profiling panel (AID 1131).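 Note: z-score merges 667 nm fluorescence with per-spot signal-to-noise over triplicate slides.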 The settings on record: fibrinogen-A647 binding fluorescence, higher = more signal.
The target of assay [5] is Follistatin (Homo sapiens) (UniProt P19883). Put plainly: FST protein binding to printed compounds – biochemical, small-molecule microarray, 635/667 nm fluorescence, primary screen (AID 1132). The settings on record: 635 nm fluorescence, higher = more signal.
The target in assay [6] is Fibroblast growth factor 2 (Homo sapiens) (UniProt P09038). Put plainly: basic fibroblast growth factor binding to printed compounds – biochemical, small-molecule microarray, 635/667 nm fluorescence, primary screen (AID 1133). The settings on record: FGF2, fluorescence 635/667, higher = more signal.
The nature of assay [7]: JC-1 mitochondrial potential readout, lung cancer cells – cell-based, A549, JC-1 fluorescence, basal, 24 h, 100 nL, profiling panel (AID 1138).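 Note: A549 lung adenocarcinoma cells under basal conditions with no added stimulus; test concentration not given here.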 The settings on record: higher = more signal.
In a further assay the test system is Lefty1. Put plainly: Lefty1 protein binding to printed compounds – biochemical, small-molecule microarray, 635/667 nm fluorescence, primary screen (AID 1139). The settings on record: fluorescence 635/667, higher = more signal.
Assay [8] relates to wheat germ agglutinin (Triticum aestivum), Alexa647-labelled. Put plainly: Alexa647-WGA lectin binding to printed small molecules – biochemical, small-molecule microarray, 635/667 nm fluorescence, artefact control for SMM control-protein annotation, profiling panel (AID 1140).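 Note: score merges 667 nm feature emission with signal to noise over triplicate slides.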 The settings on record: WGA-A647 binding, 635 nm fluorescence, higher = more signal.
Assay [9] has as its target Luciferin 4-monooxygenase (Photinus pyralis) (UniProt P08659). Put plainly: inhibition of purified Photinus pyralis luciferase – biochemical, luminescence, purified enzyme, 2006 set, primary screen (AID 1141).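 Note: cell-free assay with purified firefly luciferase at 100 ng per well in PBS; test concentration not given here.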 The settings on record: purified firefly luciferase, SteadyGlo luminescence, 30 min; higher = more signal, called active from +8 up or from −8 down.
Assay [10] relates to Wnt5a (protein binding on small-molecule microarray). Put plainly: small molecules binding Wnt5a protein – biophysical, small-molecule microarray, 635/667 nm fluorescence, primary screen (AID 1142).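 Note: fluorescence read at 667 nm with signal to noise per printed feature.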 The settings on record: 635 nm fluorescence, higher = more signal.
The nature of assay [11]: ATP-based viability of Huh7 replicon cells – cell-based, CellTiter-Glo luminescence, basal, 48 h, cytotoxicity control for HCV replication inhibitor project, primary screen (AID 1143).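 Note: Huh7 hepatoma cells carrying a hepatitis C replication reporter with no stimulus; test concentration not given here.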 The settings on record: higher = more signal, called active from +8 up or from −8 down.
Assay [12] is described as follows: Pseudomonas biofilm growth suppression – PAO1 strain, BacTiter-Glo luminescence, LB-PBS, primary screen (AID 1144). The settings on record: P. aeruginosa PAO1 biofilm, 12 h, higher = more signal.
Assay [13] is described as follows: basal CRE-LacZ reporter activity in PC12 – cell-based, unstimulated, primary screen (AID 1145). The settings on record: no forskolin, luminescence, 4.5 h, higher = more signal, called active from +8 up or from −8 down.
Assay [14] can be described thus: forskolin-driven CRE-LacZ activity in PC12 – cell-based, CRE-LacZ reporter, forskolin-stimulated, primary screen (AID 1146).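 Note: PC12 cells with 6xCRE LacZ reporter stimulated by forskolin 10 µM; beta-galactosidase reporter signal reflecting CREB driven transcription.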 The settings on record: luminescence, 4.5 h, higher = more signal, called active from +8 up or from −8 down.
The target in assay [15] is Streptavidin (Streptomyces avidinii) (UniProt P22629). Put plainly: compounds binding control protein streptavidin – biophysical, small-molecule microarray, 635/667 nm fluorescence, artefact control for SMM compound annotation, primary screen (AID 1147).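 Note: signal reflects streptavidin binding to arrayed compounds as a control protein.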 The settings on record: higher = more signal.
Assay [16] in a line: probe aInhba binding on compound microarray – biochemical, small-molecule microarray, 635/667 nm fluorescence, primary screen (AID 1148).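 Note: score merges 667nm spot fluorescence with signal-to-noise for antibody binding to printed compounds.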 The settings on record: higher = more signal.
The target of assay [17] is Torsin-1A (Homo sapiens) (UniProt O14656). Put plainly: TOR1A wild-type binding on microarray – cell lysate, small-molecule microarray, lysate, 635/667 nm, primary screen (AID 1149). The settings on record: COS7 hTOR1A-WT lysate, 635 nm fluorescence, higher = more signal.
The target is the same in assay [18]. Put plainly: torsin A mutant lysate binding on microarrays – cell lysate, small-molecule microarray, COS7 lysate, 635/667 nm fluorescence, primary screen (AID 1150).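 Note: score pools 667 nm emission and signal to noise measuring lysate protein binding.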 The settings on record: COS7 hTOR1A mutant lysate, 635 nm fluorescence, higher = more signal.
The test system of assay [19] is Sonic hedgehog protein (Shh). Put plainly: Sonic hedgehog microarray binding compounds – biochemical, small-molecule microarray, 635/667 nm fluorescence, primary screen (AID 1151).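 Note: Shh protein binding to compounds spotted on small-molecule microarray slides; score combines spot fluorescence intensity with signal-to-noise across triplicate slides.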 The settings on record: 635 nm fluorescence, higher = more signal.

Sequence of Torsin-1A (Homo sapiens) (O14656 whole entry, looked up): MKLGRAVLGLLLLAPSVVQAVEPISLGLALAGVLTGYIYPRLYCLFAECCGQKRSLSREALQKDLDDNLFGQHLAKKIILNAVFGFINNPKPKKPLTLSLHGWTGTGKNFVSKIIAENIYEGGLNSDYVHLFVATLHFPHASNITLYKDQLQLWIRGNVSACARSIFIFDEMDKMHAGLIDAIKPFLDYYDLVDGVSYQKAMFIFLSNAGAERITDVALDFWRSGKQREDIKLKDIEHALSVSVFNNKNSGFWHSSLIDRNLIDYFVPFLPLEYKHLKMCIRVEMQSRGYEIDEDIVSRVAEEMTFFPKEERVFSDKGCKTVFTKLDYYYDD
Sequence of Follistatin (Homo sapiens) (P19883 whole entry, looked up): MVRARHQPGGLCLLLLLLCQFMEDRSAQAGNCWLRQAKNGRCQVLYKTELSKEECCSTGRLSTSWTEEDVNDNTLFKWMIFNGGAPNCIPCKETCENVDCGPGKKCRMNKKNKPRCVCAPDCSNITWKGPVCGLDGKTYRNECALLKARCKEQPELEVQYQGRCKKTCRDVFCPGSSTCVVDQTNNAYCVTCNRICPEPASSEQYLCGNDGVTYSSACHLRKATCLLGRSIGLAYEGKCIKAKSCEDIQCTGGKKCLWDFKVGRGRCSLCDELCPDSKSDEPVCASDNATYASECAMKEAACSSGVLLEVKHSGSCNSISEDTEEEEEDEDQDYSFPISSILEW
Sequence of Fibroblast growth factor 2 (Homo sapiens) (P09038 whole entry, looked up): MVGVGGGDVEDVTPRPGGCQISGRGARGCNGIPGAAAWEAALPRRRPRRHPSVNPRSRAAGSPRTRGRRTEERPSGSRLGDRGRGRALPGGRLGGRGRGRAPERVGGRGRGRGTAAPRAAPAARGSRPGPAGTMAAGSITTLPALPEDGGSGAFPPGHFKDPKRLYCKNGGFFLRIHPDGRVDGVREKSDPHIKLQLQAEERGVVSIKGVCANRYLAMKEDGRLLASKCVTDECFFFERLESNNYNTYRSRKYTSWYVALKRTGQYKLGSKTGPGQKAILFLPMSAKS
Sequence of Luciferin 4-monooxygenase (Photinus pyralis) (P08659 whole entry, looked up): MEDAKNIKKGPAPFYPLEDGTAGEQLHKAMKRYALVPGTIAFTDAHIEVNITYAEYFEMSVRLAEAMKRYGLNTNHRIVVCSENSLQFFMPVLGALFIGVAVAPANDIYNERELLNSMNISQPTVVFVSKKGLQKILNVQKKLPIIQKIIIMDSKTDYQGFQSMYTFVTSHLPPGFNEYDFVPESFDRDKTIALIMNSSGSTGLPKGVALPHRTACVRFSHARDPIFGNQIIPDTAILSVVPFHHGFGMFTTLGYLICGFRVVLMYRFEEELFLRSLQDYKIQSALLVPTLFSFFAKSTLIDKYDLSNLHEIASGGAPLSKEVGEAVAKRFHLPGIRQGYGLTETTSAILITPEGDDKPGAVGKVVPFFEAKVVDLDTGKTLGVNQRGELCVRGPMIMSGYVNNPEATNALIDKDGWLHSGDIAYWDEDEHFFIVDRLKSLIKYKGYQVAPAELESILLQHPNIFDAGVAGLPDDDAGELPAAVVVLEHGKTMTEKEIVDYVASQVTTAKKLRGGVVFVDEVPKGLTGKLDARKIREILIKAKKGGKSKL
Sequence of Focal adhesion kinase 1 (Homo sapiens) (Q05397 whole entry, looked up): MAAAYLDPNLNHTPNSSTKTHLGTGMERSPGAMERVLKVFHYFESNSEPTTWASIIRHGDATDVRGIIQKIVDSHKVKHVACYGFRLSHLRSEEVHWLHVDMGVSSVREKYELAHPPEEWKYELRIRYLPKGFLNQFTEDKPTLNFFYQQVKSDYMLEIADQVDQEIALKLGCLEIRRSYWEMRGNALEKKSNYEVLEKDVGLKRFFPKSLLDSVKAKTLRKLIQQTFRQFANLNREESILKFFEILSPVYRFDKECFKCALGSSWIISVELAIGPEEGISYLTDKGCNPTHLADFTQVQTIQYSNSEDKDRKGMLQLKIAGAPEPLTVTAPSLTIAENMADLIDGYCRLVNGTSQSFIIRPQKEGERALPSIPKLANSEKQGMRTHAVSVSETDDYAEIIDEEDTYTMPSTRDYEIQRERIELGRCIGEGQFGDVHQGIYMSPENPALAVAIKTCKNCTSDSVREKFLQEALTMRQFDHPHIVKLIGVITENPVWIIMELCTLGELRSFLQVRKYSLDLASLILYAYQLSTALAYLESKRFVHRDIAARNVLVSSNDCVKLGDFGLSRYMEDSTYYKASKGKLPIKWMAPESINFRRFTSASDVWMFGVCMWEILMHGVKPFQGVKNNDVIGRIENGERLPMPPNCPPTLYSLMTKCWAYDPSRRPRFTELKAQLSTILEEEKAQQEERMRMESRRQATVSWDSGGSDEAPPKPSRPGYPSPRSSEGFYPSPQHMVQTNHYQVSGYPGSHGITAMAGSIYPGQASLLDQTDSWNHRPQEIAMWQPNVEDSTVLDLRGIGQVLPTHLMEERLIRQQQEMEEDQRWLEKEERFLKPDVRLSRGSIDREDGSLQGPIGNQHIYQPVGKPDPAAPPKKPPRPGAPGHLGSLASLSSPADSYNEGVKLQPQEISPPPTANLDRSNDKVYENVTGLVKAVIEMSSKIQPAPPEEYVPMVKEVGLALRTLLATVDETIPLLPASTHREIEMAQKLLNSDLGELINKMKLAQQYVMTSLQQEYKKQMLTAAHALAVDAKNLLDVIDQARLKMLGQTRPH
Sequence of Streptavidin (Streptomyces avidinii) (P22629 whole entry, looked up): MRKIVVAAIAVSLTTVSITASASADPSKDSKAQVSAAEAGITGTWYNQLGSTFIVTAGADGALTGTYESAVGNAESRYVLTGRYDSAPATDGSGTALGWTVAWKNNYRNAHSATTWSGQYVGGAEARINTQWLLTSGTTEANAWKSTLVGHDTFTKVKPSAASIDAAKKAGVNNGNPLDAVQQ

Turning to `COC(=O)[C@H]1COC(c2ccc(OCCCO)cc2)=N1`, the composite z-score is -0.748 in assay [1]; -0.877 in [2]; -0.57 in assay [3]; -4.27 in [4]; 0.267 in assay [5]; 1.14 in assay [6]. Besides, the composite z-score is -0.878 with Lefty1; 0.177 in [8]; -0.0323 in assay [10]; -0.998 in assay [15]; -0.204 in [16]; 0.337 in the assay with Torsin-1A (Homo sapiens) [17]. For the same molecule, the composite z-score in the assay with Torsin-1A (Homo sapiens) [18] is 1.4; in assay [19], -0.196. For the same molecule, the z-score in assay [7] was -0.765; in assay [9], -21.6 (active); in [11], -0.597 (inactive); in [12], -0.767 (inactive); in assay [13], 0.0686 (inactive); in [14], 0.697 (inactive).
As for `O=C1[C@H]2[C@H]3[C@H](O)[C@H](O)CC(=NO[C@@H]4O[C@H](CO)[C@@H](O)[C@H](O)[C@H]4O)[C@H]3CC[C@H]2C(=O)N1Cc1ccccc1`, the composite z-score in assay [1] is 0.0948; in assay [2], 0.768; in [3] it was 0.0406; in assay [4], -0.187; in [5] it was -0.179; in assay [6], 0.389. Moreover, the composite z-score with Lefty1 is 0.358; in [8] it was -0.0816; in assay [10], 0.927; in assay [15], 0.001; in assay [16], -0.0736; with Torsin-1A (Homo sapiens) [17] it was 0.717. In addition, the composite z-score with Torsin-1A (Homo sapiens) [18] was determined as 0.0309; in assay [19], 0.439. In addition, the z-score in [7] is -0.252; in assay [9] it was 0.589 (inactive); in [11], -0.871 (inactive); in assay [12], 0.641 (inactive); in assay [13], -0.474 (inactive); in assay [14], -0.0615 (inactive).
`CCCC[C@@H](O)C1=C(C)C[C@H]2C(=O)N(Cc3ccccc3)C(=O)[C@H]2[C@H]1CO`: the composite z-score was 0.314 in assay [1]; 0.0359 in assay [2]; -0.0945 in assay [3]; -0.0897 in assay [4]; 0.438 in [5]; 0.828 in assay [6]. Further, the composite z-score in the assay with Lefty1 was 0.492; in assay [8], -0.423; in [10] it was -0.0299; in assay [15], -0.451; in [16], -0.0986; with Torsin-1A (Homo sapiens) [17], 0.149. Also, the composite z-score is -0.21 with Torsin-1A (Homo sapiens) [18] and 0.572 in assay [19]. Further, the z-score was 0.923 in assay [7]; -0.467 (inactive) in assay [9]; -0.295 (inactive) in assay [11]; -0.665 (inactive) in assay [12]; 1.29 (inactive) in assay [13]; 0.342 (inactive) in assay [14].
With `CO[C@@H]1COC(=O)CC=C[C@@H](C)[C@@H]2C=C[C@H](O)[C@@H](COC(=O)[C@H](C)NC(=O)CC=C[C@H]1C)O2`, the composite z-score was 1.85 in [1]; -0.794 in [2]; -0.407 in assay [3]; -0.734 in assay [4]; 1.11 in assay [5]; 1.73 in assay [6]. The composite z-score was 1.53 in the assay on Lefty1; -0.17 in assay [8]; 0.0389 in [10]; -0.408 in assay [15]; -0.265 in assay [16]; 1.44 in the assay with Torsin-1A (Homo sapiens) [17]. Moreover, the composite z-score came to 1.81 with Torsin-1A (Homo sapiens) [18] and 2.13 in assay [19]. Moreover, the z-score was -1.23 in assay [7]; 1.02 (inactive) in assay [9]; -2.59 (inactive) in [11]; -0.972 (inactive) in [12]; -0.324 (inactive) in [13]; 0.194 (inactive) in assay [14].
Regarding `CC(CCN1CCc2nc(-c3ccccc3)c(-c3ccccc3)cc2C1)=NOC[C@@H](C)[C@H](OCc1ccccc1)C(C)C`, the composite z-score in assay [1] was 1.45; in [2], -1.69; in assay [3], 0.123; in assay [4], -0.242; in assay [5] it was -1.45; in [6] it was -1.14. Moreover, the composite z-score with Lefty1 is -0.677; in assay [8], -0.469; in assay [10], -0.492; in [15], -0.717; in [16], -0.261; with Torsin-1A (Homo sapiens) [17], -2.11. Moreover, the values for the composite z-score (in the assay with Torsin-1A (Homo sapiens) [18]; in assay [19]) were -1.21 and -0.819, respectively. The z-score in [7] is 0.436; in [9], -1.09 (inactive); in assay [11] it was 0.232 (inactive); in assay [12], -0.612 (inactive); in [13], 2.07 (inactive); in [14], -0.17 (inactive).
